Measurements from PubChem BioAssay (NCATS).
Inconclusive results are not listed. Activity calls are given as the source filed them. Calls come from the whole dose curve; as a rule, active = well fitted curve in the direction sought with a large enough effect; inconclusive = small, poorly fitted or top-dose-only effect, or another doubt; inactive = no such curve, though single readings can be large; an effect the other way counts as inactive or inconclusive.

Tests used:
[1] = test system: CRL-7250; test: Cytotoxic Profiling of Annotated Libraries Using Quantitative High-Throughput Screening (AID 1296008); details: Five cell lines viability, CellTiter-Glo ATP luminescence, 48-72 h; max response: hits give low values; note: nearly all actives have a fitted effect of over 60% in size; for max response: % is set by controls: 0 for no effect and ±100 for the full control effect
Method in brief: (§1)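 Cells exposed to compounds for 48 or 72 hr at 37 degrees Celsius. Viability read as ATP-coupled luminescence with CellTiter-Glo after 10 min at room temperature.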

[2] = test system: HEK293; test: as above; details: Five cell lines viability, CellTiter-Glo ATP luminescence, 48-72 h; max response: hits give low values
Method in brief: as §1

[3] = test system: HaCat; test: as above; details: Five cell lines viability, CellTiter-Glo ATP luminescence, 48-72 h; max response: hits give low values
Method in brief: as §1

[4] = test system: KB-3-1; test: as above; details: Five cell lines viability, CellTiter-Glo ATP luminescence, 48-72 h; max response: hits give low values
Method in brief: as §1

[5] = test system: NIH3T3; test: as above; details: Five cell lines viability, CellTiter-Glo ATP luminescence, 48-72 h; max response: hits give low values
Method in brief: as §1

[6] = test system: HACAT; test: qHTS assay to identify novel small-molecules to repurpose for Merkel cell carcinoma treatment (AID 1296009); details: MCC and control cell lines, CellTiter-Glo viability, 72 h; at 44.8 µM (top of the series) unless noted; note: nearly all actives have a fitted effect of over 60% in size
Method in brief: (§2)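 Dose-response viability screen; 72 hr exposure at 37 degree celsius; CellTiter-Glo added, 10 min room temperature, luminescence read; RLUs scaled between no-cell and DMSO wells.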

[7] = test system: NIH3T3; test: as above; details: MCC and control cell lines, CellTiter-Glo viability, 72 h; at 44.8 µM (top of the series) unless noted
Method in brief: as §2

[8] = test system: C33A; test: Primary qHTS to identify gynecologic anti-cancer compounds using libraries of approved drugs and bioactive compounds (AID 1345084); details: Gynecologic cancer cell panel viability, ATPlite luminescence, 48 h; series mostly up to 57.5 µM; note: % is set by controls: 0 for no effect and ±100 for the full control effect; nearly all actives have a fitted effect of over 55% in size
Method in brief: (§3)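 Cells, 1,000 per well, were allowed to settle for 16 h at 37 C before compound addition. Five concentrations were tested for 48 h, and viability was read by ATPlite luminescence after 15 min at room temperature.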

[9] = test system: CAOV3; test: as above; details: Gynecologic cancer cell panel viability, ATPlite luminescence, 48 h; series mostly up to 57.5 µM
Method in brief: as §3

[10] = test system: CASKI; test: as above; details: Gynecologic cancer cell panel viability, ATPlite luminescence, 48 h; series mostly up to 57.5 µM
Method in brief: as §3

[11] = test system: Es-2; test: as above; details: Gynecologic cancer cell panel viability, ATPlite luminescence, 48 h; series mostly up to 57.5 µM
Method in brief: as §3

[12] = test system: HeLa; test: as above; details: Gynecologic cancer cell panel viability, ATPlite luminescence, 48 h; series mostly up to 57.5 µM
Method in brief: as §3

[13] = test system: Hek293T; test: as above; details: Gynecologic cancer cell panel viability, ATPlite luminescence, 48 h, control line for the selectivity index; series mostly up to 57.5 µM
Method in brief: as §3

[14] = test system: JEG-3; test: as above; details: Gynecologic cancer cell panel viability, ATPlite luminescence, 48 h; series mostly up to 57.5 µM
Method in brief: as §3

COc1cc(-c2ccc(O)cc2)c(OC)c(O)c1C1=CC(=O)OC1CC(=O)O (stereo not drawn)
inactive: max response [1] 2.67% | max response [2] 1.87% | outcome [3] | max response [4] -5.37% | outcome [5] | outcome [6] | outcome [7] | Potency [8] | Potency [9] | outcome [10] | Potency [11] | Potency [12] | Potency [13] | Potency [14]

CCC(C)/C=C(C)/C=C/C1=CC2=C(Cl)C(=O)C(C)(OC(C)=O)C(=O)C2=CN1C(CCC(=O)O)C(=O)O (stereo not drawn)
inactive: max response [1] -2.2% | max response [2] -1.69% | outcome [3] | outcome [4] | outcome [5] | outcome [6] inactive [at 17.4 µM] | outcome [7] inactive [at 17.4 µM] | Potency [8] | Potency [9] | outcome [10] | Potency [11] | Potency [12] | Potency [14]

COc1cc(C)c(C(=O)NC2C(C)OC(OC3CCC(C)C4C3C=C(C)C3/C(C)=C\CC/C(C)=C/C5(C)C=C(C(=O)O)C(C)CC56OC(=O)/C(=C(\O)C34C)C6=O)C(O)C2(C)O)c(O)c1 (stereo not drawn)
inactive: max response [1] -0.565% | max response [2] -0.938% | outcome [3] | max response [4] -0.929% | outcome [5] | outcome [6] inactive [at 9.27 µM] | outcome [7] inactive [at 9.27 µM] | activity change, negative = cytotoxicity [8] 8.62% [at 11.6 µM] | activity change, negative = cytotoxicity [9] 11.9% [at 11.6 µM] | activity change, negative = cytotoxicity [10] 23.4% [at 11.6 µM] | activity change, negative = cytotoxicity [11] -2.46% [at 11.6 µM] | activity change, negative = cytotoxicity [12] 2.6% [at 11.6 µM] | activity change, negative = cytotoxicity [13] 9.94% [at 11.6 µM] | activity change, negative = cytotoxicity [14] 4.16% [at 11.6 µM]

CC1(C)CC[C@]2(C(=O)O[C@@H]3O[C@H](CO[C@@H]4O[C@H](CO[C@@H]5O[C@H](CO)[C@H](O)[C@H](O)[C@H]5O)[C@@H](O)[C@H](O)[C@H]4O)[C@@H](O)[C@H](O[C@@H]4O[C@H](CO)[C@@H](O)[C@H](O)[C@H]4O)[C@H]3O)[C@H](O)C[C@]3(C)C(=CCC4[C@@]5(C)CC[C@H](O[C@@H]6OC[C@@H](O)[C@H](O)[C@H]6O)[C@@](C)(C(=O)O)C5CC[C@]43C)[C@@H]2C1 (stereo partly drawn)
inactive: max response [1] 2.11% | max response [2] -1.97% | outcome [3] | outcome [4] | outcome [5] | outcome [6] inactive [at 9.27 µM] | outcome [7] inactive [at 9.27 µM] | activity change, negative = cytotoxicity [8] 12.5% [at 6.55 µM] | activity change, negative = cytotoxicity [9] 1.69% [at 6.55 µM] | activity change, negative = cytotoxicity [10] -1.12% [at 6.55 µM] | activity change, negative = cytotoxicity [11] -9.51% [at 6.55 µM] | activity change, negative = cytotoxicity [12] 2.81% [at 6.55 µM] | activity change, negative = cytotoxicity [13] -1.44% [at 6.55 µM] | activity change, negative = cytotoxicity [14] -1.76% [at 6.55 µM]

COc1cc(CO)ccc1O[C@@H]1O[C@H](CO)[C@@H](O)[C@H](O)[C@H]1O
inactive: max response [1] -0.424% | max response [2] -18.7% | outcome [3] | max response [4] 5.53% | outcome [5] | outcome [6] | outcome [7] | Potency [8] | outcome [10] | Potency [11] | Potency [12] | Potency [13] | Potency [14]

O=C(O)c1ccc(NC(=O)[C@H](CC2CCCC2)n2cnc(C(F)(F)F)c2)nc1
inactive: max response [1] -11.6% | max response [2] -11% | outcome [3] | outcome [4] | outcome [5] | outcome [6] | outcome [7] | Potency [8] | Potency [9] | outcome [10] | Potency [11] | Potency [13] | Potency [14]

CC1=C2C[C@@]3(C)[C@@H](CCC[C@@H]3C)C[C@@]2(O)OC1=O
inactive: outcome [1] | max response [2] -2.55% | outcome [3] | max response [4] 8.04% | outcome [5] | outcome [6] | outcome [7] | Potency [8] | outcome [10] | Potency [11] | Potency [12] | Potency [13] | Potency [14]

CC1(CO)CC(O)C2(C)CCC3(C)C(=CCC4C5(C=O)CCC(OC6OC(C(=O)O)C(O)C(O)C6OC6OC(C(=O)O)C(O)C(O)C6O)C(C)(C)C5CCC43C)C2C1 (stereo not drawn)
inactive: outcome [1] | max response [2] -10.9% | outcome [3] | outcome [4] | outcome [5] | outcome [6] inactive [at 9.27 µM] | outcome [7] inactive [at 9.27 µM] | activity change, negative = cytotoxicity [8] 4.08% [at 11.6 µM] | activity change, negative = cytotoxicity [9] 8.53% [at 11.6 µM] | activity change, negative = cytotoxicity [10] 5.93% [at 11.6 µM] | activity change, negative = cytotoxicity [11] 3.36% [at 11.6 µM] | activity change, negative = cytotoxicity [12] 7.21% [at 11.6 µM] | activity change, negative = cytotoxicity [13] -0.0914% [at 11.6 µM] | activity change, negative = cytotoxicity [14] 2.3% [at 11.6 µM]
